Source: PubChem BioAssay AID1159580 (chemical genetic matrix, 2015)
“And” between values parts separate entries of the source, which are not always exact repeats. Identical values can stand only once. The whole screen tested about 5,500 compounds, of which about 2,000 (36%) were called active. About 18% were inconclusive and are not listed. Rule as the data show it: active = normalized growth mostly below about 0.91 (no sharp cut-off); inconclusive = no clear call, values can overlap the other calls; inactive = mostly above about 0.92. This is one part of the list.

Assay: chemical genetic growth profiling, strain panel (AID 1159580);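 also: tested at 20 µM; growth read once vehicle control cultures reached saturation at 30 °C; 1 = growth at the plate median or of vehicle wells; lower values mean less growth of the strain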
Conditions: S. cerevisiae deletion strains, growth OD

Measured: normalized growth

c1cc2c(cc1[C@H]1OC[C@H]3[C@@H]1CO[C@H]3c1ccc3c(c1)OCO3)OCO2
0.87 (active) and 0.888 (inactive): locus YHR030C, strain SLT2, stronger effect = lower value
inactive: locus YAL013W, strain DEP1, stronger effect = lower value 0.93 | locus YAL021C, strain ccr4, stronger effect = lower value 0.936 | locus YBR021W, strain FUR4, stronger effect = lower value 0.961 | locus YBR171W, strain sec66, stronger effect = lower value 0.897 | locus YBR229C, strain ROT2, stronger effect = lower value 0.941 | locus YBR231C, strain swc5, stronger effect = lower value 0.922 | locus YBR279W, strain paf1, stronger effect = lower value 0.936 | locus YCL029C, strain bik1, stronger effect = lower value 0.933 | locus YCL061C, strain MRC1, stronger effect = lower value 0.93 | locus YDL005C, strain med2, stronger effect = lower value 0.915 | locus YDL035C, strain GPR1, stronger effect = lower value 0.906 | locus YDL074C, strain BRE1, stronger effect = lower value 0.874 | locus YDL101C, strain DUN1, stronger effect = lower value 0.927 | locus YDL185W, strain tfp1, stronger effect = lower value 0.93 | locus YDR069C, strain doa4, stronger effect = lower value 0.956 | locus YDR162C, strain NBP2, stronger effect = lower value 0.894 | locus YDR195W, strain ref2 1.06 | locus YDR335W, strain msn5, stronger effect = lower value 0.934 | locus YEL037C, strain rad23, stronger effect = lower value 0.926 | locus YER110C, stronger effect = lower value 0.942 | locus YER111C, strain swi4, stronger effect = lower value 0.919 | locus YFR010W, strain ubp6, stronger effect = lower value 0.938 | locus YGL078C, strain dbp3, stronger effect = lower value 0.958 | locus YGL173C, strain kem1, stronger effect = lower value 0.904 | locus YGL227W, strain vid30, stronger effect = lower value 0.926 | locus YGL240W, strain doc1, stronger effect = lower value 0.89 | locus YGL248W, strain PDE1, stronger effect = lower value 0.901 | locus YGR078C, strain PAC10, stronger effect = lower value 0.856 | locus YGR135W, strain pre9, stronger effect = lower value 0.906 | locus YGR252W, strain gcn5, stronger effect = lower value 0.897 | locus YHR013C, strain ard1, stronger effect = lower value 0.871 | locus YHR079C, strain IRE1, stronger effect = lower value 0.895 | locus YIL073C, strain SPO22, stronger effect = lower value 0.783 | locus YJL134W, strain LCB3, stronger effect = lower value 0.974 | locus YJL154C, strain vps35, stronger effect = lower value 0.936 | locus YJL187C, strain SWE1 (second series), stronger effect = lower value 0.925 | locus YJL187C, strain SWE1, stronger effect = lower value 0.932 | locus YJR043C, strain POL32, stronger effect = lower value 0.959 | locus YJR066W, strain TOR1, stronger effect = lower value 0.888
0.714 (active) and 0.956 (inactive): locus YJL095W, strain BCK1, stronger effect = lower value
active: locus YAL026C, strain drs2, stronger effect = lower value 0.803 | locus YAL030W, strain snc1, stronger effect = lower value 0.908 | locus YBL061C, strain skt5, stronger effect = lower value 0.918 | locus YBR009C, strain hhf1, stronger effect = lower value 0.904 | locus YBR023C, strain chs3, stronger effect = lower value 0.906 | locus YCL011C, strain gbp2, stronger effect = lower value 0.881 | locus YCL016C, strain dcc1, stronger effect = lower value 0.911 | locus YCL069W, strain vba3, stronger effect = lower value 0.919 | locus YCR088W, strain abp1, stronger effect = lower value 0.911 | locus YDL040C, strain nat1, stronger effect = lower value 0.92 | locus YDL134C, strain PPH21, stronger effect = lower value 0.881 | locus YDL192W, strain arf1, stronger effect = lower value 0.877 | locus YDR001C, strain nth1, stronger effect = lower value 0.889 | locus YDR101C, strain arx1, stronger effect = lower value 0.895 | locus YDR137W, strain rgp1, stronger effect = lower value 0.492 | locus YDR159W, strain sac3, stronger effect = lower value 0.856 | locus YDR297W, strain sur2, stronger effect = lower value 0.905 | locus YDR318W, strain mcm21, stronger effect = lower value 0.867 | locus YDR334W, strain swr1, stronger effect = lower value 0.861 | locus YDR388W, stronger effect = lower value 0.923 | locus YDR392W, strain spt3, stronger effect = lower value 0.371 | locus YDR502C, strain sam2, stronger effect = lower value 0.869 | locus YEL003W, strain gim4, stronger effect = lower value 0.911 | locus YEL061C, strain CIN8 (second series), stronger effect = lower value 0.859 | locus YEL061C, strain CIN8, stronger effect = lower value 0.724 | locus YER015W, strain faa2, stronger effect = lower value 0.925 | locus YER016W, strain bim1, stronger effect = lower value 0.908 | locus YER155C, strain BEM2 (second series), stronger effect = lower value 0.783 | locus YER155C, strain BEM2, stronger effect = lower value 0.862 | locus YER167W, strain BCK2, stronger effect = lower value 0.813 | locus YGL086W, strain mad1, stronger effect = lower value 0.845 | locus YGL167C, strain pmr1, stronger effect = lower value 0.862 | locus YGL253W, strain hxk2, stronger effect = lower value 0.845 | locus YHR027C, strain rpn1, stronger effect = lower value 0.913 | locus YHR079C, strain IRE1 (second series), stronger effect = lower value 0.902 | locus YHR094C, strain hxt1, stronger effect = lower value 0.922 | locus YHR129C, strain ARP1, stronger effect = lower value 0.911 | locus YHR142W, strain chs7, stronger effect = lower value 0.803 | locus YHR200W, strain rpn10, stronger effect = lower value 0.884 | locus YIL066C, strain RNR3, stronger effect = lower value 0.828 | locus YIL125W, strain kgd1, stronger effect = lower value 0.889 | locus YIR030C, strain dcg1, stronger effect = lower value 0.901 | locus YJL092W, strain hpr5, stronger effect = lower value 0.914 | locus YJL095W, strain BCK1 (second series), stronger effect = lower value 0.904 | locus YJL115W, strain asf1, stronger effect = lower value 0.904 | locus YJL129C, strain trk1, stronger effect = lower value 0.722 | locus YJL164C, strain tpk1, stronger effect = lower value 0.896 | locus YJL166W, strain qcr8, stronger effect = lower value 0.88 | locus YJL168C, strain set2, stronger effect = lower value 0.927
